{"source": "PubChem BioAssay AID624300", "about": "(Southern Research Specialized Biocontainment Screening …, 2012)", "note": "The whole screen tested about 2,400 compounds, of which about 360 (15%) were called active.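 How the source made its calls: active means viability falls under 70% at one or more tested concentrations, taken as toxicity; inactive means viability stays over 70% at every dose.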 Only a sample is shown. Measured potencies and affinities stand elsewhere.", "data": [{"assay": "viability loss in HeLa cells – cytotoxicity control for MgcRacGAP inhibitor project, dose response (AID 624300)", "conditions": "CellTiter-Glo luminescence, 24 h; series mostly up to 100 µM", "values": [{"smiles": "N#CC1=C(S)N(c2ccccc2)C(c2ccc(-c3cccc(Cl)c3)o2)NC1=O", "note": "(stereo unspecified)", "outcome": "inactive"}, {"smiles": "COc1ccccc1N1CCN(CCCOc2ccc(F)cc2)CC1", "outcome": "inactive"}, {"smiles": "Cc1cccc(-c2n[nH]c(=S)n2/N=C/c2ccco2)c1", "outcome": "inactive"}, {"smiles": "CCOc1cc(CNc2ccc(N3CCOCC3)cc2)cc(Br)c1OCC", "outcome": "inactive"}, {"smiles": "COc1ccc(CNc2ccc(N3CCN(C(C)=O)CC3)cc2)cc1OC", "outcome": "inactive"}, {"smiles": "COc1cc(CNc2ccc(N3CCOCC3)cc2)cc(Br)c1OC", "outcome": "inactive"}, {"smiles": "CCOc1cc(CNc2ccc3c(c2)OCCO3)cc(Br)c1OCC(N)=O", "outcome": "inactive"}, {"smiles": "O=C(Cn1cnc([N+](=O)[O-])n1)N/N=C/c1ccc(O)cc1O", "outcome": "inactive"}, {"smiles": "O=S(=O)(c1ccccc1)N1N=C(c2ccc(O)cc2)CC1c1ccco1", "note": "(stereo unspecified)", "outcome": "inactive"}, {"smiles": "CN(C)c1ccc(NC(=O)c2ccc3nsnc3c2)cc1", "outcome": "inactive"}, {"smiles": "O=C(c1ccccc1)N1CCN(C2CCCCC2)CC1", "outcome": "inactive"}, {"smiles": "COc1ccc(/C=N/n2c(-c3n[nH]c4c3CCC4)n[nH]c2=S)c(OC)c1OC", "outcome": "inactive"}, {"smiles": "Nc1n[nH]c(N)c1N=Nc1ccc2c(c1)OCO2", "outcome": "inactive"}, {"smiles": "O=C(CSc1ccc2ccccc2c1)N1CCN(c2ccc(O)cc2)CC1", "outcome": "inactive"}, {"smiles": "Oc1ccc(NC(=S)Nc2ccc(F)cc2)cc1", "outcome": "inactive"}, {"smiles": "Oc1ccc(NC(=S)N=Nc2c(O)[nH]c3ccccc23)cc1", "outcome": "inactive"}, {"smiles": "Oc1ccc(N2CCN(Cc3cc4c(cc3Br)OCCO4)CC2)cc1", "outcome": "inactive"}, {"smiles": "CC1CCN(CC(=O)Nc2ccc(S(=O)(=O)NC3CC3)cc2)CC1", "outcome": "inactive"}, {"smiles": "Cc1ccc(NC(=O)NC(=O)CN2CCN(c3ccc(O)cc3)CC2)c(C)c1", "outcome": "inactive"}, {"smiles": "CN(c1ccc(O)cc1)c1nc(-c2cccs2)cs1", "outcome": "inactive"}, {"smiles": "COc1ccc(CNC(=O)CN(C)Cc2ccc(C(C)(C)C)cc2)cc1", "outcome": "inactive"}, {"smiles": "CN1CCN(C=NC2=NN(c3cccc(C(F)(F)F)c3)CC2)CC1", "outcome": "inactive"}, {"smiles": "CCOC(=O)c1[nH]c(=S)n(Cc2ccccc2)c1C(=O)OCC", "outcome": "inactive"}, {"smiles": "CN(C)c1ccc(NC(=O)COC(=O)c2ccc3c(c2)OCO3)cc1", "outcome": "inactive"}, {"smiles": "COC(=O)C1CCN(C(=O)COC(=O)/C=C/c2ccc(O)c(OC)c2)CC1", "outcome": "inactive"}, {"smiles": "CSc1nc(/C=C2\\C=Nc3ccccc32)c(O)n1C", "outcome": "inactive"}, {"smiles": "CCOC(=O)C1CCCN(C(=S)Nc2ccc(Nc3ccccc3)cc2)C1", "note": "(stereo unspecified)", "outcome": "inactive"}, {"smiles": "CN(C)c1ccc(-n2cccc2/C=C/[N+](=O)[O-])cc1", "outcome": "inactive"}, {"smiles": "COc1ccc(-n2cnc(=S)[nH]c2=S)cc1", "outcome": "inactive"}, {"smiles": "COc1ccc(NC2CCCN(C(=O)c3ccccc3-c3ncc[nH]3)C2)cc1", "note": "(stereo unspecified)", "outcome": "inactive"}, {"smiles": "CCN1CCN(CCOc2cccc(Cl)c2Cl)CC1", "outcome": "inactive"}, {"smiles": "COc1ccc(NC(=O)c2cc3ccc(O)cc3o/c2=N\\O)cc1", "outcome": "inactive"}, {"smiles": "Cc1sc2ncnc(Nc3ccc(O)cc3)c2c1C", "outcome": "inactive"}, {"smiles": "CCN(CC)S(=O)(=O)c1cccc(C(=O)N/N=C/c2ccc(OC)c(O)c2)c1", "outcome": "inactive"}, {"smiles": "Cc1c(O)ccc2c3c(c(=O)oc12)CCCC3", "outcome": "inactive"}, {"smiles": "Cc1ccc2c(c1)C(C)CC(C)(C)N2C(=O)CN1CCN(C)CC1", "note": "(stereo unspecified)", "outcome": "inactive"}, {"smiles": "O=c1c(-c2ccccc2Cl)c[nH]n1-c1ccccc1", "outcome": "inactive"}, {"smiles": "O=c1c(-c2cccc(Cl)c2)c[nH]n1-c1ccccc1", "outcome": "inactive"}, {"smiles": "Cc1ccc(OC(=O)CCC(=O)Nc2ccc(C)c(C)c2)cc1", "outcome": "inactive"}, {"smiles": "COc1cc(/C=C/C(=O)OCC(=O)NC(=O)NC(C)C)ccc1O", "outcome": "inactive"}, {"smiles": "COc1ccc(N2CCN(C(=O)CCCn3nnnc3CN3CCOCC3)C(C)C2)cc1", "note": "(stereo unspecified)", "outcome": "inactive"}, {"smiles": "O=C1/C(=C\\c2ccc(O)cc2)SC(=S)N1/N=C/c1ccc(O)cc1", "outcome": "inactive"}, {"smiles": "Cc1cc(O)ccc1N=Cc1c(C(F)(F)F)[nH][nH]c1=O", "outcome": "inactive"}, {"smiles": "Nc1ccc2c(c1)OCCOCCOCCOCCOCCO2", "outcome": "inactive"}, {"smiles": "Oc1ccccc1CNc1ccc2c(c1)OCCO2", "outcome": "inactive"}, {"smiles": "Nc1ccc2nc(CCCCc3nc4ccccc4[nH]3)[nH]c2c1", "outcome": "inactive"}, {"smiles": "CCOC(=O)c1cc(NCc2cccs2)ccc1N1CCOCC1", "outcome": "inactive"}, {"smiles": "CN1CCN(/N=C/c2nc(-c3ccccc3)n3ccccc23)CC1", "outcome": "inactive"}, {"smiles": "CN(C)c1ccc(Nc2ccc([N+](=O)[O-])cn2)cc1", "outcome": "inactive"}, {"smiles": "c1cc(CNc2ccc3c(c2)OCCO3)ccn1", "outcome": "inactive"}, {"smiles": "CN1CCCN(Cc2ccccc2C(F)(F)F)CC1", "outcome": "inactive"}, {"smiles": "Cc1ccc(CN2CCN(Cc3ccco3)CC2)cc1", "outcome": "inactive"}, {"smiles": "Cc1ccc(NC(=O)CN(C)C2CCCCC2)cc1Cl", "outcome": "inactive"}, {"smiles": "CN1C(=O)NC(c2ccc(O)cc2)C2=C1CN(c1ccc(O)cc1)C2=O", "note": "(stereo unspecified)", "outcome": "inactive"}, {"smiles": "COc1ccc(/C=N/NC(=O)c2cccc(S(=O)(=O)N3CCCC3)c2)cc1O", "outcome": "inactive"}, {"smiles": "CN(C)c1cc(NC(=O)CN2CCCC2)c2ccccc2n1", "outcome": "inactive"}, {"smiles": "CCOc1ccc(CNC2CCCc3ccccc32)cc1", "note": "(stereo unspecified)", "outcome": "inactive"}, {"smiles": "Nc1ccn([C@@H]2O[C@H](CNCC3=CCOc4ccc(O)cc43)[C@@H](O)[C@H]2O)c(=O)n1", "outcome": "inactive"}, {"smiles": "O=C(c1cc(C2CC2)nn1-c1ccccc1)N1CCN(c2ccc(O)cc2)CC1", "outcome": "inactive"}, {"smiles": "O=C(c1ccccc1)c1ccc(C(=O)N2CCN(c3ccc(O)cc3)CC2)cc1", "outcome": "inactive"}, {"smiles": "O=C(CN1CCCCCC1)Nc1nc2ccccc2s1", "outcome": "inactive"}, {"smiles": "Cc1ccc(NC(=O)CN2CCC(Cc3ccccc3)CC2)cc1S(=O)(=O)N(C)C", "outcome": "inactive"}, {"smiles": "CN(C)/N=C/c1ccc(N2CCOCC2)cc1", "outcome": "inactive"}, {"smiles": "Cn1c(N2CCOCC2)c(/C=N/O)c2ccccc21", "outcome": "inactive"}, {"smiles": "COc1ccc(NC(=S)NNS(=O)(=O)c2ccc3ccccc3c2)c(OC)c1", "outcome": "inactive"}, {"smiles": "O=C(NC(=S)N1CCN(c2ccc(O)cc2)CC1)c1ccco1", "outcome": "inactive"}, {"smiles": "COc1cccc(N2CC(C(=O)Oc3ccc4ccccc4c3)CC2=O)c1", "note": "(stereo unspecified)", "outcome": "inactive"}, {"smiles": "COc1ccc(Cn2nnnc2C(c2cccnc2)N2CCN(c3ccc(O)cc3)CC2)cc1", "note": "(stereo unspecified)", "outcome": "inactive"}, {"smiles": "CC1(C)CC(=O)C=C(Nc2ccc(O)cc2)C1", "outcome": "inactive"}, {"smiles": "CC1(C)CC(=O)C(C=Nc2ccc(O)cc2)=C(O)C1", "outcome": "inactive"}, {"smiles": "Cc1ccc(/C=N/Nc2ccc(Cl)c(C(=O)O)c2)s1", "outcome": "inactive"}, {"smiles": "CCN(CC(=O)Nc1ccc(S(=O)(=O)N2CCCC2)cc1)CC(=O)Nc1cccc(OC)c1", "outcome": "inactive"}, {"smiles": "Nc1cc(SCc2ccc([N+](=O)[O-])cc2)ncn1", "outcome": "inactive"}, {"smiles": "O=[N+]([O-])c1ccc(Oc2cccc3cccnc23)c([N+](=O)[O-])c1", "outcome": "inactive"}, {"smiles": "Cc1ccc(S(=O)(=O)Oc2ccc(/C=C3/C(=N)N4C(=NC3=O)SN=C4S(C)(=O)=O)cc2)cc1", "outcome": "inactive"}, {"smiles": "COc1cc2nc(=S)n(CCCN3CCOCC3)c(N)c2cc1OC", "outcome": "inactive"}, {"smiles": "COc1cccc(CNc2ccc3c(c2)ncn3C)c1OC", "outcome": "inactive"}, {"smiles": "COc1cccc(CNc2ccc(N3CCCCC3)cc2)c1OC", "outcome": "inactive"}, {"smiles": "Oc1ccc(NCc2ccccc2OCc2ccccc2F)cc1", "outcome": "inactive"}, {"smiles": "CC(Oc1ccc(Cl)cc1Cl)C(=O)Nc1ccc(O)cc1", "note": "(stereo unspecified)", "outcome": "inactive"}, {"smiles": "O=C(c1c(Cl)cccc1Cl)N1CCN(c2cccc3[nH]ccc23)CC1", "outcome": "inactive"}, {"smiles": "COc1ccc(N2CCC(CNC(=S)Nc3cccc(C)c3)C2)cc1", "note": "(stereo unspecified)", "outcome": "inactive"}, {"smiles": "Cc1nc2ccccc2n2c(O)c(CC(=O)O)cc12", "outcome": "inactive"}, {"smiles": "Clc1cc(Cl)c(OCCCCn2cncn2)c(Cl)c1", "outcome": "inactive"}, {"smiles": "COc1cc(/C=N\\N=C2/SC(CC(=O)O)C(=O)N2c2ccc(O)cc2)ccc1O", "note": "(stereo unspecified)", "outcome": "inactive"}, {"smiles": "CCN(CC)S(=O)(=O)c1ccc(C)c(NC(=O)CN2CCN(Cc3ccccc3)CC2)c1", "outcome": "inactive"}, {"smiles": "CCN(CC)c1ccc(S(=O)(=O)N2CCOCC2)cc1NC(=O)COC(=O)/C=C/c1ccc(O)c(OC)c1", "outcome": "inactive"}, {"smiles": "CCn1cnc2cc(NCc3ccc(OC)cc3)ccc21", "outcome": "inactive"}, {"smiles": "COc1ccc2c(c1)-c1nc(/N=C/c3ccccc3O)sc1CC2", "outcome": "inactive"}, {"smiles": "Cn1cccc1/C=N/N1CCN(c2ccccc2)CC1", "outcome": "inactive"}, {"smiles": "COc1cc(/C=N/NC(=O)c2nc(C)cc(C)n2)ccc1O", "outcome": "inactive"}, {"smiles": "Cc1cc(C)n(CCC(=O)N/N=C/c2ccc(O)cc2)n1", "outcome": "inactive"}, {"smiles": "Cc1cc(=O)[nH]c(N/N=C/c2ccc(O)c(O)c2)n1", "outcome": "inactive"}, {"smiles": "COc1cc(/C=N/Nc2cccc3cccnc23)cc(OC)c1O", "outcome": "inactive"}, {"smiles": "COc1cc(/C=C/C(=O)OCC(=O)N2CCCc3ccccc32)ccc1O", "outcome": "inactive"}, {"smiles": "COc1cc(/C=C/C(=O)OCC(=O)NC(=O)NC(C)(C)C)ccc1O", "outcome": "inactive"}, {"smiles": "COc1cc(/C=C/C(=O)OCC(=O)NC2CCS(=O)(=O)C2)ccc1O", "note": "(stereo unspecified)", "outcome": "inactive"}, {"smiles": "COc1ccc(N2CCN(C(c3cccs3)C(C)NC(=O)c3ccco3)CC2)cc1", "note": "(stereo unspecified)", "outcome": "inactive"}, {"smiles": "O=C1NN(c2ccc(Br)cc2)C(=O)/C1=C\\c1ccc(O)cc1O", "outcome": "inactive"}, {"smiles": "O=C1NN(c2ccccc2)C(=O)C1=Cc1ccccc1O", "outcome": "inactive"}, {"smiles": "C(=N\\N1CCOCC1)/c1nc(-c2ccccc2)n2ccccc12", "outcome": "inactive"}, {"smiles": "COc1cc(OC)cc(C(=O)N2CCN(Cc3ccccc3Br)CC2)c1", "outcome": "inactive"}, {"smiles": "COc1cc(/C=N/NC(=O)CCN2CCCCC2)ccc1O", "outcome": "inactive"}, {"smiles": "COc1ccc2c(/C=N/Nc3ccc(C(=O)O)cc3)c[nH]c2c1", "outcome": "inactive"}, {"smiles": "COc1cc(/C=N/Nc2ccccn2)cc(OC)c1O", "outcome": "inactive"}, {"smiles": "COc1ccc2c(c1)-c1nc(/N=C/c3cccc(OC)c3O)sc1CC2", "outcome": "inactive"}, {"smiles": "COc1ccc2nc(C)cc(SCC(=O)N/N=C/c3ccc(O)c(O)c3)c2c1", "outcome": "inactive"}, {"smiles": "CN1CCCCCC1=Nc1ccccc1C#N", "outcome": "inactive"}, {"smiles": "CCn1c(C)nc2cc(C(=O)N/N=C/c3cccc(O)c3O)ccc21", "outcome": "inactive"}, {"smiles": "O=c1/c(=C/c2ccc(O)cc2)sc2n1CCCN=2", "outcome": "inactive"}, {"smiles": "Cc1c(N=Nc2ccc(O)cc2)c(=O)n(-c2ccccc2)n1C", "outcome": "inactive"}, {"smiles": "Oc1ccc(Nc2ccnc3cc(Cl)ccc23)cc1", "outcome": "inactive"}, {"smiles": "NC(=S)NNc1ccnc2cc(Cl)ccc12", "outcome": "inactive"}, {"smiles": "Cc1ccc(NCc2ccco2)cc1C", "outcome": "inactive"}, {"smiles": "COc1cc(/C=N/NC(=O)CCC(=O)Nc2ccc(F)cc2)ccc1O", "outcome": "inactive"}, {"smiles": "CN(C)c1ccc(N/C=C/C(=O)C(C)(C)C)cc1", "outcome": "inactive"}]}]}
